Experimental data: PubChem BioAssay (NCATS)
Inconclusive results are not listed. Activity calls are given as the source filed them. Unless noted, calls follow the shape of the dose curve; as a rule, active = well fitted curve in the direction sought with a large enough effect; inconclusive = small, poorly fitted or top-dose-only effect, or another doubt; inactive = no such curve, though single readings can be large; an effect the other way counts as inactive or inconclusive.

Tests used:
[1] = MultiTox-Fluor Cytotoxicity Assay - LYMP1-001 - Live Cells (AID 947)
[2] = Cell Viability - LYMP1-002 - Assay at 16 hr (AID 948)
Procedure, shortened: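 In this qHTS, lymphoblastoid LYMP1-002 cells (human) receive compounds for 16 hr at 37 C. Viability is taken from CellTiter-Glo ATP luminescence, and AC50 derives from standard Hill fits.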

[3] = MultiTox-Fluor Cytotoxicity Assay - LYMP1-002 - Live Cells (AID 955);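 also: cells exposed to compound for 16 hours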
Procedure, shortened: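 Cells were seeded at 2500 per well and incubated 5 hr. Compounds were then added for 16 hr at 37 C, followed by MultiTox-Fluor reagent for 60 min at room temperature and fluorescence reading of viable-cell protease signal.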

[4] = MultiTox-Fluor Cytotoxicity Assay - LYMP1-002 - Dead Cells (AID 960);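 also: cells exposed to compound for 16 h at 37 °C; nearly all actives have a fitted effect of over 60% in size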
Procedure, shortened: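 Cells were plated, rested 5 hr, then treated with compound dilution series for 16 hr at 37 C. After adding substrate reagent and 60 min at room temperature, dead-cell protease fluorescence gave concentration-response curves fitted by the Hill equation.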

[5] = MultiTox-Fluor Cytotoxicity Assay - LYMP1-003 - Dead Cells (AID 961);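 also: cells exposed to compound for 16 h at 37 °C; nearly all actives have a fitted effect of over 70% in size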
Procedure, shortened: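 Acute toxicity is scored as increased dead-cell protease activity in human lymphoblastoid LYMP1-003 cells after 16 h compound exposure in complete culture medium. Activity is normalized to DMSO basal and 15 uM tetraoctylammonium bromide as full response.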

[6] = MultiTox-Fluor Cytotoxicity Assay - LYMP1-003 - Live Cells (AID 962);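 also: cells exposed to compound for 16 hours at 37 °C; cytotoxic hits lower the live-cell protease signal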
Procedure, shortened: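 Acute cytotoxicity is scored as a drop in live-cell protease activity in human lymphoblastoid LYMP1-003 cells after 16 hr compound exposure at 37 C. AC50 values come from Hill-equation modelling of concentration-response data.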

[7] = Cell Viability - LYMP1-003 - Assay at 24 hr (AID 963)
Procedure, shortened: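 Cytotoxicity is scored as a concentration-dependent fall in ATP-linked luciferase signal in human lymphoblastoid LYMP1-003 cells treated 24 hr at 37 C in complete culture medium.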

[8] = Cell Viability - LYMP1-003 - Assay at 40 hr (AID 964); also: series mostly up to about 92 µM; nearly all actives have a fitted effect of over 60% in size
Procedure, shortened: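 Luminescent ATP signal (CellTiter-Glo) served as the viability read-out after 40 hr compound treatment of human lymphoblastoid LYMP1-003 cells at 37 C. Decreases in ATP were fitted with the Hill equation to give AC50.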

[9] = Cell Viability - LYMP2-003 (AID 965);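 also: cells exposed to compounds for 24 h before reading; nearly all actives have a fitted effect of over 50% in size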
Procedure, shortened: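 qHTS, human lymphoblastoid line, 2500 cells/well, complete medium. 24 h drug, 37 C. ATP-based luminescent readout; Hill-fit AC50.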

[10] = Cell Viability - LYMP2-004 (AID 966); also: nearly all actives have a fitted effect of over 65% in size
Procedure, shortened: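 qHTS cytotoxicity: human lymphoblastoid line, 24 hr compound treatment, 37 C, complete medium. Viability read as cellular ATP via luciferase luminescence; tetraoctylammonium bromide served as positive control.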

[11] = Cell Viability - LYMP2-005 (AID 967); also: series mostly up to about 92 µM
Procedure, shortened: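 Luciferase-based ATP quantitation served as the viability measure in human lymphoblastoid LYMP2-005 cells exposed to test compounds for 24 h at 37 C in complete culture medium. Potency (AC50) was obtained by fitting concentration-response curves with the Hill equation.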

[12] = Cell Viability - LYMP2-009 (AID 968); also: series mostly up to about 92 µM; nearly all actives have a fitted effect of over 55% in size
[13] = Cell Viability - LYMP2-011 (AID 969); also: nearly all actives have a fitted effect of over 60% in size
Procedure, shortened: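 In this qHTS cytotoxicity format, compounds are tested across concentrations on human lymphoblastoid cells in complete medium for 24 hours at 37 C. Viability is taken as cellular ATP measured by luciferase luminescence.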

[14] = Cell Viability - LYMP2-017 (AID 972); also: series mostly up to about 92 µM; nearly all actives have a fitted effect of over 55% in size
Procedure, shortened: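 Cytotoxicity is scored as a concentration-dependent drop in cellular ATP in a human lymphoblastoid line after 24 hr treatment at 37 C. Values are AC50s from Hill-equation modelling.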

[15] = Cell Viability - LYMP2-023 (AID 975); also: series mostly up to about 92 µM; nearly all actives have a fitted effect of over 55% in size
Procedure, shortened: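 Steps: seed 2500 human lymphoblastoid cells per well, incubate 5 hr at 37 C, add compound for 24 hr at 37 C, add CellTiter-Glo, hold 30 min at room temperature, read luminescence. AC50 derived by Hill modelling.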

[16] = Cell Viability - LYMP2-013 (AID 970); also: series mostly up to about 92 µM; nearly all actives have a fitted effect of over 55% in size
Procedure, shortened: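 Cytotoxicity is scored as a concentration-dependent drop in intracellular ATP in human lymphoblastoid cells after 24 hr compound exposure at 37 C. ATP is quantified by luciferase luminescence, and AC50 values come from Hill-equation modeling.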

[17] = Cell Viability - LYMP2-015 (AID 971); also: nearly all actives have a fitted effect of over 55% in size
Procedure, shortened: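 Cells are seeded at 2500 per well and incubated 5 hr at 37 C. Compounds are added across a concentration series for 24 hr at 37 C. CellTiter-Glo is added, and luminescence is read after 30 min at room temperature.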

[18] = Cell Viability - LYMP2-019 (AID 973); also: nearly all actives have a fitted effect of over 55% in size
Procedure, shortened: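 Cytotoxicity is scored as a concentration-dependent drop in cellular ATP after cells (2500/well) receive compound for 24 hr at 37 C. Tetraoctylammonium bromide serves as positive control.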

[19] = Cell Viability - LYMP2-021 (AID 974)
Procedure, shortened: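 Loss of cellular ATP, measured with a luciferase-based CellTiter-Glo readout, serves as the toxicity signal in human lymphoblastoid cells treated for 24 hours at 37 C. Potency is reported as AC50 from a standard Hill model.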

[20] = target: Pyruvate kinase PKM (Homo sapiens) (UniProt P14618); assay: qHTS Assay for Activators of Human Muscle Pyruvate Kinase (AID 954; active = well fitted curve in the direction sought with a large enough effect, not every such curve was filed as active)
Pyruvate kinase PKM (Homo sapiens), sequence (P14618 whole entry, looked up): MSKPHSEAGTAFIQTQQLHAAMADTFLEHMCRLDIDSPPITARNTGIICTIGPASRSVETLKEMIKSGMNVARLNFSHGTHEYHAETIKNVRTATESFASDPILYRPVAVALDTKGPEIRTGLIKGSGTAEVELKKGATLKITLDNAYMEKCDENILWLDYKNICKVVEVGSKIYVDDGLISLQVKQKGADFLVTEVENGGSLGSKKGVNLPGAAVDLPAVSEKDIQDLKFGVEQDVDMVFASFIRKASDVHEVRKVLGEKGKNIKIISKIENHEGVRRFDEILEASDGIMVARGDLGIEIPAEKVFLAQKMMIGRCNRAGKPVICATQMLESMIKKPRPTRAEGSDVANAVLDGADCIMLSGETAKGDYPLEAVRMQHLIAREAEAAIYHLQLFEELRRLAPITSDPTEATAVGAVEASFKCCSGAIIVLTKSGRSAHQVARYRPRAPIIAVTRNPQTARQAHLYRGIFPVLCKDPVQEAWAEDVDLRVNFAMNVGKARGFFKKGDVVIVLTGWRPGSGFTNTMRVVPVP
Procedure, shortened: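 Screening used highly purified human pyruvate kinase M2 under submaximal activity, with PEP at its Km and ADP below Km. After an hour at room temperature, ATP was read by luciferase luminescence.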

Measured: outcome

O=C(O)CC(O)(CC(=O)O)C(=O)O
not listed: [16] | [17] | [18] | [19] | [20]
inactive: all other assays above

CCCCCCCCCC(=O)O
not listed: [20]
inactive: all other assays above

CN[C@H]1CC[C@@H](c2ccc(Cl)c(Cl)c2)c2ccccc21
inactive: [20]

C=Cc1ccccc1
not listed: [11] | [20]
inactive: all other assays above

NCCCC(=O)O
inactive: [20]

Cc1ccc(OC[C@H](O)[C@H](C)NC(C)C)c2c1CCC2
inactive: [20]

CN(C)Cc1ccccc1
not listed: [20]
inactive: all other assays above

COC(C)=O
not listed: [20]
inactive: all other assays above
